Screening results as filed in PubChem BioAssay.
EPAC2 antag: EPAC2 (human) antagonism; Q8WZA2; EPAC2 GEF exchange of Rap1B-BODIPY-GDP, fluorescence; Potency, µM (doses to about 114 µM), most hits filed as inhibitors; actives 0.18% (n = 360,000); AID 720708; note: nearly all actives have a fitted effect of over 45% in size
Rango complex inh: prevents formation of the Rango-importin beta complex. Q14974. Rango CFP/YFP FRET sensor + importin beta, 45 min. Potency, µM (series often up to 92.2 µM). actives 0.031% (n = 340,000); calls by dose curve; note: nearly all actives have a fitted effect of over 15% in size
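FRET biosensor (snurportin 1 IBB flanked by EYFP and cerulean), 50 nM, with compound 5 min, then 0.125 microM importin beta in PBS, 1 mM DTT, 0.02% Tween-20, 0.1% BSA. CFP/YFP ratio read after 45 min at room temperature; pre-read flags interference.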
EPAC1 ag: activates human EPAC1 exchange factor; Potency, µM (top dose mostly 154 µM), actives largely listed as activators; actives 0.073% (n = 360,000); EPAC1 agonist qHTS, biochemical assay; response scale: 100% = response to 6.5 mM cAMP; O95398; note: nearly all actives have a fitted effect of over 60% in size
Target sequence (O95398 whole entry, looked up): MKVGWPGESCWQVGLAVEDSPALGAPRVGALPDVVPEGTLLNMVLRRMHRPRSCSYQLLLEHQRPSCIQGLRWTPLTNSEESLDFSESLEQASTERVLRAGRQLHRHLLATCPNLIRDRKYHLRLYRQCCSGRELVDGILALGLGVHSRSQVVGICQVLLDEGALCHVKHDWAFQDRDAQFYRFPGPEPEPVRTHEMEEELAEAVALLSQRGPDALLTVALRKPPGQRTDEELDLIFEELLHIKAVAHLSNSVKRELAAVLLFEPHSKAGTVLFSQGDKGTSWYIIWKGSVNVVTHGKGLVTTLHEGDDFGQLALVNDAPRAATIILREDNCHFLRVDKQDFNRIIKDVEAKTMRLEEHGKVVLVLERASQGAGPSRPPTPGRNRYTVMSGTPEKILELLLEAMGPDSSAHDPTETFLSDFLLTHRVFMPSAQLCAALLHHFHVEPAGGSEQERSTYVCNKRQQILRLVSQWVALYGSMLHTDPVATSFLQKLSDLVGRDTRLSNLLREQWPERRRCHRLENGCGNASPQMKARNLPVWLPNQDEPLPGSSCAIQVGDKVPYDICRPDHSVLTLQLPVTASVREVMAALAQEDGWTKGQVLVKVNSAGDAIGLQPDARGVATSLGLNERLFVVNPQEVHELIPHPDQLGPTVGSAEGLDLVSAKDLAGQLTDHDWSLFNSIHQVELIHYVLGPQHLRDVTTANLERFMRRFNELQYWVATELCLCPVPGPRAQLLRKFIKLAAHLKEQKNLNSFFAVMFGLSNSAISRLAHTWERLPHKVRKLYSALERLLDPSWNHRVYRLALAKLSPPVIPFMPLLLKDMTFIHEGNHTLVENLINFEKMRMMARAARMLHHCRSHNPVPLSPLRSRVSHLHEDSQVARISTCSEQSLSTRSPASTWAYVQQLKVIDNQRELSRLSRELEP
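Read-out is the fluorescence drop as BODIPY-GDP leaves Rap1B (480 nm excitation, 540 nm emission), recorded every 5 minutes over 30 minutes. Reactions held 100 nM EPAC1, 250 nM Rap1B–BODIPY-GDP and 50 uM GDP, with 6.5 mM cAMP setting full activation.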
EPAC1 antag: antagonists of human EPAC1; O95398; Potency, µM (top dose mostly 115 µM), actives largely listed as inhibitors; EPAC1 GEF assay, Rap1b-BODIPY-GDP exchange fluorescence; actives 0.14% (n = 360,000); note: nearly all actives have a fitted effect of over 50% in size
EPAC2 ag: EPAC2 (human) agonism. Q8WZA2. EPAC2 activation, biochemical qHTS; response scale: 100% = 6.5 mM cAMP response. Potency, µM (highest dose often 154 µM), most hits filed as activators. actives 0.079% (n = 360,000); note: nearly all actives have a fitted effect of over 50% in size
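qHTS, titration series. 100 nM EPAC2 / 250 nM Rap1B-BODIPY-GDP / 50 uM GDP; RT; ex 480/em 540 nm, 5-min reads to 30 min. Norm. to 6.5 mM cAMP = activation.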
Rango dissoc inh: prevents RanGTP from dissociating the Rango-importin beta complex; O95149+P62826; Biochemical FRET Rango-importin beta, RanGTP-induced dissociation; Potency, µM (series often up to 46.1 µM); actives 0.071% (n = 340,000); AID 540253; calls by dose curve; note: nearly all actives have a fitted effect of over 45% in size
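Quantitative HTS using a FRET biosensor: 0.1 uM Rango, 0.25 uM importin beta, 0.6 uM Ran, 2 mM GTP, 0.2 uM RCC1 final, PBS with DTT, Tween-20 and BSA. Post-read taken 45 min after Ran addition.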
Of the large screens only hits and unclear results are named; the others gave an inactive call. The list is not random: actives were taken first. Their share in the collection is about 0.43%. Unless noted, calls come from the whole dose curve; as a rule, active = well fitted curve in the direction sought with a large enough effect; inconclusive = small, poorly fitted or top-dose-only effect, or another doubt; inactive = no such curve, though single readings can be large; an effect the other way counts as inactive or inconclusive.

COc1cc(/C=C2/C(=O)c3cccc([N+](=O)[O-])c3C2=O)c(Br)cc1O	EPAC1 antag 39.8µM, Rango dissoc inh inconclusive
Cn1nc(-c2ccccc2)c2nc3ccccc3nc21	Rango complex inh inconclusive, EPAC2 ag 100µM, Rango dissoc inh inconclusive
Cc1ccc2c(CN(Cc3ccccc3)Cc3ccccc3)cc(=O)oc2c1	EPAC2 antag inconclusive (no result: Rango complex inh, Rango dissoc inh)
Oc1cccc2cc(Nc3ccccc3)cnc12	none (no result: Rango complex inh, Rango dissoc inh)
CNc1snc(C)c1C(=O)OCC(=O)Nc1ccc(C)cc1F	EPAC1 ag 56.2µM
Brc1cc2c(cc1CSc1ncccn1)OCO2	EPAC2 antag 35.5µM
CCN1C=C(Cc2ccccc2C)C2=C(C1)C(c1ccccc1C)C(C#N)=C(N)O2 (stereo not given)	Rango complex inh inconclusive, Rango dissoc inh 8.2µM
CCN(CC)CC1CN(N=Cc2ccc([N+](=O)[O-])o2)C(=O)O1 (stereo not given)	none
N#Cc1ccc(CN2C=NS(=O)(=O)c3ccccc32)cc1	none
Cc1ccc(-c2cc(C(=O)Nc3ccc4c(c3)OCCO4)c3ccccc3n2)cc1	EPAC2 ag 7.94µM
COc1cccc(/C=C2/CN(C)CC3=C2OC(N)=C(C#N)C3c2cccc(OC)c2)c1 (stereo not given)	Rango complex inh inconclusive, Rango dissoc inh 20.6µM
O=C(N/N=C/c1c(O)n(-c2ccccc2Cl)c(=O)c2ccccc12)C1COc2ccccc2O1 (stereo not given)	Rango complex inh inconclusive, EPAC1 antag 10µM, Rango dissoc inh inconclusive
CC1CCN(c2ccc3c(c2)S(=O)(=O)c2ccccc2C3=O)CC1	Rango complex inh inconclusive, EPAC1 ag 89.1µM, Rango dissoc inh inconclusive
CS(=O)(=O)c1ccc(C(=O)OCc2nnc(-c3ccccc3)o2)cc1[N+](=O)[O-]	EPAC1 antag 89.1µM
COC1=C(Br)C(=O)c2ncccc2C1=O	EPAC2 antag 8.91µM, EPAC1 antag inconclusive
N#C/C(=C/c1ccc(N2CCOCC2)o1)C(=O)Nc1ccccc1	Rango complex inh inconclusive, EPAC1 ag 100µM, EPAC2 ag 100µM, Rango dissoc inh inconclusive
O=C(O)c1ccc(N/N=C/c2c(F)cccc2Cl)cc1	EPAC2 antag 39.8µM
O=C(CSc1nccn1-c1cccc(Cl)c1)NC1CCCC1	none
N#C/C(=C\c1ccc(N2CCOCC2)o1)C(=O)NCCc1ccccc1	Rango complex inh inconclusive, Rango dissoc inh inconclusive
CCOC(=O)c1c(N2C(=O)Nc3cc(Cl)c(Cl)cc3N2O)sc2c1CCCCC2	EPAC1 antag 50.1µM
CCN1C=C(Cc2ccc(F)cc2)C2=C(C1)C(c1ccc(F)cc1)C(C#N)=C(N)O2 (stereo not given)	Rango complex inh inconclusive, Rango dissoc inh inconclusive
CC(C)OC1(c2ccccc2)OC(=O)c2ccccc21 (stereo not given)	EPAC2 antag 35.5µM
CN1CCN(C2=C(Cl)C(=O)c3ccccc3C2=O)CC1	EPAC2 antag inconclusive, Rango complex inh inconclusive, EPAC1 antag 28.2µM
O=[N+]([O-])c1ccccc1S(=O)(=O)Nc1ccc(S(=O)(=O)Nc2nccs2)cc1	none
O=C(CSc1nnc(-c2cccs2)n1Cc1ccco1)Nc1ccc2c(c1)OCO2	EPAC2 ag 7.94µM
CCOC(=O)c1c(-n2cnnn2)sc2c1CCCC2	none
O=c1c2ccccc2nc(/C=C/c2cccnc2)n1CCc1ccccc1	EPAC1 antag 79.4µM
COc1ccc2cc(CCC(C)=O)ccc2c1	EPAC2 antag 28.2µM
O=C(CSc1nnc(SCc2ccc(Cl)cc2)s1)N/N=C/c1ccc(C(=O)O)cc1	EPAC2 antag 44.7µM, Rango dissoc inh inconclusive
COc1cc(C(c2c(C(=O)O)[nH]c3ccccc23)c2c(C(=O)O)[nH]c3ccccc23)ccc1OCc1ccccc1	EPAC1 antag 39.8µM
CC(C)Cc1csc(NC(=O)c2ccc(Cl)cc2)c1C(=O)O	EPAC1 antag 17.8µM
COc1cc2c3nnc(-c4ccc(F)cc4)c-3cn(Cc3ccc(C)cc3)c2cc1OC	Rango complex inh inconclusive, Rango dissoc inh inconclusive
O=C(O)C1C2CCC(O2)C1C(=O)Nc1cccc(Cl)c1 (stereo not given)	none
O=C(Nc1sc2c(c1C(=O)O)CCCC2)c1ccc(Cl)cc1	EPAC1 antag 28.2µM
CCOC1(c2ccccc2)OC(=O)c2ccccc21 (stereo not given)	EPAC2 antag inconclusive
COc1cc(/C=C2\CCCc3c2nc2ccccc2c3C(=O)O)cc(Br)c1O	Rango complex inh inconclusive, Rango dissoc inh inconclusive
Cc1ccc(Nc2c([N+](=O)[O-])ccc3nonc23)c(C)c1	none
Cc1ccc(S(=O)c2ccc([N+](=O)[O-])c3nonc23)cc1 (stereo not given)	EPAC2 antag 50.1µM, EPAC1 antag inconclusive (no result: Rango complex inh, Rango dissoc inh)
O=c1c2ccccc2nc(/C=C/c2ccccc2)n1CCc1ccccc1	none
CCOC(=O)c1oc2ccc(S(=O)(=O)n3nc(-c4cc(OC)c(OC)c(OC)c4)cc3N)cc2c1C	none
O=C1c2cccnc2-c2ncccc21	none
CCn1c2ccccc2c2cc(NC(=O)c3ccc(=O)oc3)ccc21	Rango complex inh inconclusive, EPAC2 ag 100µM, Rango dissoc inh inconclusive
O=c1c(-c2c(O)cc(O)c3c(=O)cc(-c4ccc(O)cc4)oc23)c(-c2ccc(O)cc2)oc2cc(O)cc(O)c12	Rango complex inh inconclusive, EPAC1 antag 56.2µM
COc1ccc(CCc2ccc3cc(OC)ccc3n2)cc1	none
O=C1C(=C(c2ccccc2)c2ccccc2)Nc2ccccc21	EPAC2 ag 6.31µM
Nc1ccc(S(=O)(=O)Nc2nccs2)cc1N=Nc1ccccc1[N+](=O)[O-]	EPAC2 antag 10µM, EPAC1 antag inconclusive
CCOc1cc(/C=C2\CCCc3c2nc2ccccc2c3C(=O)O)ccc1OC	Rango complex inh inconclusive, EPAC1 ag 100µM, EPAC2 ag 100µM, Rango dissoc inh inconclusive
CC(C)Cc1csc(NC(=O)c2ccccc2Cl)c1C(=O)O	none
NC(=S)Nc1ncc(C(F)(F)F)cc1Cl	none
O=C(Nc1ccc2c(c1)OCO2)c1cc(-c2cccnc2)nc2ccccc12	none
COc1cc2c3nnc(-c4ccccc4)c-3cn(Cc3ccc(F)cc3)c2cc1OC	EPAC2 antag 70.8µM, Rango complex inh inconclusive, Rango dissoc inh inconclusive
O=C1c2ccccc2S(=O)(=O)c2cc(N3CCC4(CC3)OCCO4)ccc21	Rango complex inh inconclusive, EPAC2 ag 112µM, Rango dissoc inh inconclusive
O=c1cc(-c2ccc(O)cc2)oc2c(-c3c(O)cc(O)c4c(=O)cc(-c5ccc(O)cc5)oc34)c(O)cc(O)c12	none
O=C(Nc1sc2c(c1C(=O)O)CCCCC2)c1ccccc1	none
O=C(N/N=C/c1c(F)cccc1Cl)C1CC1	none
